Where “and” joins values, the source holds several entries; their conditions need not be identical. Identical values can stand only once.
tested on: H9c2; test: cardiomyocyte survival under oxidative or metabolic stress – cell-based, panel, H9c2 and HL-1, ATP luminescence, set 2, SAR follow-up (AID 651871); conditions: H9c2/HL-1 cardiomyocytes, 2-deoxyglucose stress, with 2-deoxyglucose; run 14, at 79 µM (top of the series);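 note: cells exposed to stressor for 2 h before ATP readout; reference of the scale not given here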

SMILES	activity (protection/inhibition)
COc1ccc2c(c1OC)C(=O)N1c3ccccc3C(=O)N(Cc3cccc(Cl)c3Cl)C21 (stereo not drawn)	74.7% and 78.2% and -6.22%
COc1ccc2nc(-c3cc(OC)c(OC)c(OC)c3)cc(C(=O)NCC(=O)Nc3ccc(C(C)=O)cc3)c2c1	89.3%
CCOC(=O)c1cccc(NC(=O)CNC(=O)c2cc(-c3cc(OC)c(OC)c(OC)c3)nc3ccccc23)c1	95.1%

Reference: PubChem BioAssay AID651871 (Sanford-Burnham Center for Chemical Genomics, 2012)
